Results published in PubChem BioAssay (NCI).
The panel holds about 83,000 compounds, 20% with a hit somewhere; the sample as a whole holds those more often.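 96-well plates, one dose, 48 hours. Percent growth reported; active if below 10.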 Values without a mark were called inactive. The source made the active and inactive calls.

Tests used:
Assay in all cases: NCI-60 one-dose screen, 48 h (100 = growth as untreated, 0 = no growth, -100 = all killed)
Conditions in all cases: 10 µM unless noted
[1] = system: SK-MEL-2 melanoma
[2] = system: EKVX NSCLC
[3] = system: SN12C renal
[4] = system: UO-31 renal
[5] = system: TK-10 renal
[6] = system: ACHN renal
[7] = system: CCRF-CEM leukemia
[8] = system: MOLT-4 leukemia
[9] = system: CAKI-1 renal
[10] = system: A498 renal

SMILES	growth [1]	growth [2] [%]	growth [3]	growth [4]	growth [5]	growth [6]	growth [7]	growth [8]	growth [9]	growth [10]
Cn1c(=O)c2[nH]c(Cc3ccc4c(c3)OCO4)nc2n(C)c1=O	122%	97.8	95.1%	93.5%	113%	92.1%	87%	122%		
O=[N+]([O-])c1cccc([I+]c2ccccc2)c1	76.1%		52.4%	43.6%	67.5%	63.3%	15.8%	12.6%	46%	40.5%
Brc1ccccc1Cn1c(-c2cncs2)nc2ccccc21	95.4%		85.1%	44.9%	82.6%	72.8%	78%	77.6%	74.4%	71.6%
CC1CCN(Cc2ccc(NC(=O)c3cc4ccc5cccnc5c4[nH]3)cc2)CC1	12%		33%	36.7%	51.1%	53.9%	3.08% (active)	11.8%	4.42% (active)	-8.68% (active)
N#Cc1c(N)c(C(=O)c2ccc3c(c2)OCCO3)n2c1CCCC2	6.49% (active)		42.7%	34.4%	39.9%	39%	30.5%	12.3%	4.26% (active)	38.8%
O=NN(CC(=O)NNc1ccccc1)CC(=O)NNc1ccccc1	77.7%		87%	22%	84.3%	46.4%	30.7%	42.2%	36%	107%
COc1ccc(C2C=C(c3ccc(Cl)cc3)N=C3SC=CN32)cc1 (stereo not drawn)	113%		114%	88.5%	118%	107%	88.2%	104%	101%	104%
Clc1cc(Br)ccc1-c1ccc(CNCC2CCNCC2)o1	76.8%		86.3%	-58.5% (active)	32.2%	3.97% (active)	24%	55.6%	68.6%	81.8%
O=c1c2sc3ncc(Cl)cc3c2nnn1-c1cccc(Cl)c1	92.9%		74.3%	48.5%	93%	46.1%		90.2%	67.4%	63.1%
O=C(CS)OCC(COC(=O)CS)(COC(=O)CS)COC(=O)CS	40.6%		90.2%	93.5%	113%	93.9%		3.08% (active)	96.5%	104%
CC(=O)[C@H]1CC[C@H]2[C@@H]3CC[C@H]4CC=CC[C@]4(C)[C@H]3CC[C@]12C	79.9%		96.1%	83.7%	85.9%	92.4%		83.9%	72.9%	103%
CC1=C(C(=O)Nc2ccc(F)cc2)C(c2ccccc2)C2=C(CC(C)(C)CC2=O)N1 (stereo not drawn)	89.4%		70.1%	60.1%	104%	82.7%	62.3%	62.9%	64.3%	47.1%
CCCCCCCCCCCCCCC(C(=O)OCC)C(=O)OCC	112%		101%	93%	117%	98.3%		109%	90.8%	105%
COS(=O)(=O)CCN(CCOS(C)(=O)=O)S(C)(=O)=O	78.9%		98.1%	86.7%	96.7%	92.9%		90.5%	96.8%	115%
COc1cc(-c2nc(-c3nc4cc(C(=O)c5ccccc5)ccc4[nH]3)cc3c2[nH]c2ccccc23)cc(OC)c1OC	87.3%		89.5%	73.2%	106%	87.2%	57.2%	63%	84%	105%
C/C(=N\OC(=O)Nc1ccccc1)c1ccccc1	111%		94.8%	88.7%	115%	106%	99.1%	94%	114%	39.4%
CCc1ccc(Nc2cc(C)c3ccc(O)cc3n2)cc1	85%		77%	44.1%	74.1%	73.8%	68.9%	62.9%	53%	93.7%
CCOP(=O)(O)OP(=O)(O)OCC	128%		105%	91.9%	103%	97.6%		87.1%	94.3%	110%
Cc1cc(C)cc(CCCCCCCCCCCCCCCCCC(=O)O)c1	150%		106%	89%	116%	98.9%		98.3%	100%	106%
COc1ccc(NC(=O)C2c3ccccc3C(=O)N(CC(C)C)C2c2cccs2)cc1 (stereo not drawn)	102%		92.1%	108%	97.8%	97.3%	92.7%	98.6%	92.2%	86.7%
FC(F)(F)C1=NNC(c2ccc3ccccc3c2)=NN1	111%		93.7%	65.6%	129%	90.1%	92.4%	107%	102%	90.5%
Cc1cc(N=Nc2ccc(-c3ccc(N=Nc4ccc(O)c(C(=O)O)c4)cc3)cc2)c(N)c(N=Nc2ccc(C(=O)O)cc2)c1N	91.8%		91%	76.9%	134%	80.3%		90.1%	86%	101%
CCC1CCc2nc3sc(C(=O)Nc4cccc(F)c4)c(N)c3cc2C1 (stereo not drawn)	63.3%		94.4%	67.2%	77%	67.9%	47.9%	37.5%	57.9%	50.5%
Nc1c(C(=O)Nc2cccc(Cl)c2)sc2ncc(Br)cc12	89.6%		82%	62.2%	57.9%	11.4%		87.4%	90.6%	96.5%
CCOC(=O)c1ccc(NC(=O)NC2=NCCS2)cc1	76.6%		45.4%	36.5%	97.5%	78.9%	7.22% (active)	19.7%	35.3%	-7.64% (active)
CC(C)COC(=O)NC(C)(C)C	93.1%		110%	95.6%	104%	104%		85.4%	96.4%	120%
COc1cc2c(cc1OC)C(=O)C(Br)CC2 (stereo not drawn)	81.6%		44.4%	39.4%	53.7%	42.1%	3.35% (active)	13.3%	10.4%	73.6%
C=CC[C@]1(O)CC[C@H]2[C@@H]3CCc4cc(O)ccc4[C@H]3CC[C@@]21C	90.6%		96.1%	85.7%	107%	94.5%		62%	103%	97.2%
CCn1c(CN2CCN(Cc3ccccc3)CC2)nc2cc(NC(=O)c3cccs3)ccc21	-50.1% (active)		-87.6% (active)	-96.7% (active)	-94.1% (active)	-79.2% (active)	-39.2% (active)	-11.3% (active)	-92.5% (active)	-91.6% (active)
CC1=NC(c2ccc(Cl)cc2)C2=C(N1)/C(=C/c1ccc(Cl)cc1)CCC2 (stereo not drawn)	98.4%		102%	78.5%	129%	102%	78.8%	74.6%	94.7%	102%
